Pf growth 48h = P. falciparum growth inhibition at 48 hours (one generation); 310,000 tested, 5.9% active; Potency, µM (titrated, usually from 28.7 µM), actives largely listed as inhibitors; P. falciparum luciferase growth in erythrocytes, 48 h; AID 504832
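Parasite viability was followed by luminescence of a genomically integrated firefly luciferase. Cultures held 0.1% parasitemia at 2% hematocrit (final), incubated under 5% CO2 at 37 C.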
HCMV inh = human cytomegalovirus inhibition; HFF cells, HCMV-luciferase reporter, 72 h; active compounds read low; activity change, negative = inhibition, % at 57.5 µM; 410,000 tested, 4.5% active; AID 1259415; in the data active = activity change below about -60%; inconclusive = no clear call, values can overlap the other calls; inactive = above about -39%
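Compounds were evaluated in HFFs infected with an HCMV luciferase reporter virus (MOI 1 PFU/cell). Luciferase in lysates collected 72 h post infection served as the replication measure.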
LASV entry inh = inhibitors of Lassa virus binding or cell entry | Potency, µM (highest dose often 37.9 µM), hits mostly inhibitors | Lassa virus pseudotype entry inhibition, cell reporter | 300,000 tested, 1.2% active; calls by dose curve; tested in HEK293 cells; note: nearly all actives have a fitted effect of over 50% in size
HCV inhibitor = HCV inhibition; Huh7.5.1 HCVcc-Cre infection, luciferase reporter, 44 h; Potency, µM (series often up to 41.8 µM), usual class: inhibitors; 340,000 tested, 3.4% active
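Antiviral activity was scored by luciferase reporter output from cells infected with HCVcc-Cre (~0.5 moi) in presence of compound, 44 h infection period, cells seeded 1,000/well 4 h prior.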
MARV entry inh = inhibitors of Marburg virus binding or cell entry; Potency, µM (series often up to 37.8 µM), hits mostly inhibitors; 300,000 tested, 1.8% active; Marburg virus pseudotyped entry inhibition, cell reporter; calls by dose curve; tested in HEK293 cells
Pf growth 96h = inhibits malaria parasite growth, 96 h; P. falciparum luciferase reporter growth, 96 h; AID 504834; 320,000 tested, 6.9% active; Potency, µM (doses to about 28.7 µM), usual class: inhibitors
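Plates of compound plus infected erythrocytes (2% hematocrit, 0.05% parasitemia final) incubate 96 hours, 37 C, 5% CO2. Detection reagent added; reduced luminescence from the parasites' luciferase reporter flags inhibition.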
Hits are given with their value; ! = repeats disagree; [ ] = dose if it differs, or a comment. This is a sample that favours compounds with a hit; in the whole collection about 14% have one here. Unless noted, calls come from the whole dose curve; as a rule, active = well fitted inhibition curve with a large enough effect; inconclusive = small, poorly fitted or top-dose-only effect, or another doubt; inactive = no such curve, though single readings can be large or run the other way.

`Cc1ccc(C(C)C)c(OCc2nn(CC(=O)c3ccc(OC(F)F)cc3)c3[n+]2CCCCC3)c1` gave Pf growth 48h 1.9µM, LASV entry inh inconclusive, HCV inhibitor inconclusive, MARV entry inh inconclusive and Pf growth 96h inconclusive.
O=C(COc1ccc(S(=O)(=O)N2CCOCC2)cc1)N1CCN(Cc2ccc3c(c2)OCO3)CC1 was read as HCMV inh -61, LASV entry inh inactive, HCV inhibitor inconclusive, MARV entry inh inactive and Pf growth 96h inconclusive.
Screening COc1cc2[nH]c(=O)n(CCCCCC(=O)N3CC=C(c4ccccc4)CC3)c(=O)c2cc1OC returned HCMV inh inactive, LASV entry inh inconclusive, HCV inhibitor inconclusive, MARV entry inh 8.9µM and Pf growth 96h inactive.
For CCN(CCCNC(=O)c1cc2c(=O)[nH]c3ccc(C)cc3c2s1)Cc1ccccc1 the results were HCMV inh -106, LASV entry inh inconclusive and MARV entry inh 11µM.
Screening O=C(Cc1n[nH]c(=O)c2ccccc12)Nc1cccc(S(=O)(=O)N2CCCC2)c1 returned Pf growth 48h inconclusive, HCMV inh inactive, LASV entry inh inactive, HCV inhibitor inconclusive, MARV entry inh inactive and Pf growth 96h inconclusive.
Screening CC(C)C(CCNC1CCN(C)CC1)c1ccc(Cl)cc1 (stereo not drawn) returned Pf growth 48h inactive[0.00184 µM], HCMV inh -99, HCV inhibitor 1.4µM and Pf growth 96h inconclusive.
For NC(=O)c1ccsc1NC(=O)COC(=O)CCc1ccccc1 the results were HCMV inh inactive.
Screening COc1ccc(-c2nn(C)c3sc(C(=O)N4CCN(c5cc(Cl)ccc5C)CC4)cc23)cc1OC returned HCMV inh inactive, LASV entry inh inactive and MARV entry inh inconclusive.
For O=C(CSc1ccc2nnc(-c3ccccn3)n2n1)Nc1cccc(F)c1 the results were Pf growth 48h inconclusive, HCMV inh inactive, LASV entry inh inactive, MARV entry inh inconclusive and Pf growth 96h 13µM.
Screening COc1ccccc1N1CCN(c2c(CN3CCCC3)c(=O)oc3ccccc23)CC1 returned HCMV inh inactive, LASV entry inh inactive and MARV entry inh inconclusive.
`COc1cc2c(cc1NC(=O)CSc1nnc(Cc3cccs3)n1Cc1ccco1)oc1ccccc12` gave HCMV inh inactive, LASV entry inh inactive, HCV inhibitor 2µM, MARV entry inh inconclusive and Pf growth 96h inconclusive.
For Cc1ccc(-c2nc3c4ccccc4ccn3c2Cc2ccsc2)cc1 the results were HCMV inh inactive.
Screening CCOc1ccc(CCNC(=O)c2sc3nc4n(c(=O)c3c2C)CCCC4)cc1 returned HCMV inh inactive and LASV entry inh inactive.
Screening Cc1nc2nc(SCC(=O)NCCc3ccc(Cl)cc3)nn2c(C)c1Cc1c(F)cccc1Cl returned HCMV inh inactive and LASV entry inh inactive.
Screening COc1ccc(CN2Cc3cnnn3-c3ccccc3C2C#N)cc1 (stereo not drawn) returned HCMV inh -110 and HCV inhibitor 4µM.
For C[C@H](CO)N1C[C@H](C)[C@H](CN(C)C(=O)Nc2ccc(F)cc2)Oc2ncc(Br)cc2C1=O the results were HCMV inh inactive.
For Cc1ccc(F)cc1NC(=O)N1CCCN(C(=O)OC(C)(C)C)CC1 the results were Pf growth 48h inactive, HCMV inh inactive, LASV entry inh inconclusive, HCV inhibitor inactive, MARV entry inh inactive and Pf growth 96h inactive.
Screening Cc1cc(C)cc(N(CC(=O)NCc2ccco2)C(=O)c2snc(C(N)=O)c2N)c1 returned Pf growth 48h inactive, HCMV inh inactive, LASV entry inh inactive, HCV inhibitor inconclusive, MARV entry inh inactive and Pf growth 96h 4.7µM.
`CCOc1ccccc1C(=O)Nc1ccc(S(=O)(=O)Nc2ncccn2)cc1` gave HCMV inh inactive, LASV entry inh inactive and MARV entry inh inactive.
For O=c1c2c(-c3cccs3)csc2ncn1-n1cccc1 the results were Pf growth 48h inconclusive, HCMV inh inactive, LASV entry inh inactive, HCV inhibitor inactive, MARV entry inh inactive and Pf growth 96h inactive.
`COc1ccc(CCNC(=O)CSc2nc3ccccc3nc2Cc2ccc(Cl)cc2)cc1OC` gave HCMV inh inactive and LASV entry inh inactive.
`O=C(NNC(=O)OCc1ccccc1)OCc1ccccc1` gave HCMV inh -99, LASV entry inh inconclusive, HCV inhibitor inactive and MARV entry inh inconclusive.
For CCCN(CC1CC1)c1cc2c(c3c1ccn3C)C1CCC2C1 (stereo not drawn) the results were HCMV inh -62 and MARV entry inh 3.1µM.
`Cc1oc(-c2ccc(C(=O)Nc3ccc(F)cc3)cc2)nc1COc1ccccc1` gave HCMV inh inconclusive and LASV entry inh inactive.
Screening Cc1ccc(NC(=O)C23CCC(C)(C(=O)[C@H]2Br)C3(C)C)cc1 (stereo partly drawn) returned Pf growth 48h inactive, HCMV inh -62, HCV inhibitor inactive and Pf growth 96h inactive.
Screening COc1ccc(OC)c(N2C(=O)c3cccnc3C2=O)c1 returned Pf growth 48h inactive, HCMV inh inactive, LASV entry inh inactive, HCV inhibitor inactive, MARV entry inh inactive and Pf growth 96h inactive.
`COc1ccc2cc(C(=O)N3CCCC(Nc4ccc(F)cc4)C3)n(C)c2c1` (stereo not drawn) gave Pf growth 48h inactive, HCMV inh inactive, LASV entry inh inactive, HCV inhibitor inconclusive, MARV entry inh inactive and Pf growth 96h 5.9µM.
`Cc1ccc(/C=C/C(=O)c2ccc(O)cc2)cc1` gave Pf growth 48h inactive, HCMV inh inactive, LASV entry inh 8.9µM, HCV inhibitor inactive, MARV entry inh inconclusive and Pf growth 96h inactive.
`CCOc1ccc(C(=O)Nc2nc3ccccc3[nH]2)cc1OCC` gave Pf growth 48h inconclusive, HCMV inh -63, HCV inhibitor inconclusive, MARV entry inh 11µM and Pf growth 96h inconclusive.
For Cc1cccc([N+](=O)[O-])c1NC(=O)CN(Cc1ccccc1)Cc1ccccc1 the results were Pf growth 48h inconclusive, HCMV inh -61, LASV entry inh inconclusive, HCV inhibitor inconclusive, MARV entry inh inconclusive and Pf growth 96h 8.3µM.
For CCC1C(c2ccccc2)NC(c2ccccc2)CC1(O)c1ccc(F)cc1 (stereo not drawn) the results were Pf growth 48h 10µM, HCMV inh inactive, HCV inhibitor inactive and Pf growth 96h inconclusive.
`O=C(Nc1cc(F)ccc1F)N1CCN(c2ccnc3cc(Cl)ccc23)CC1` gave Pf growth 48h inconclusive, HCMV inh -83, HCV inhibitor 11µM and Pf growth 96h inconclusive.
Cc1cc(Cl)ccc1NC(=O)CSc1nnc(Cc2cccs2)n1Cc1ccco1 was read as Pf growth 48h inconclusive, HCMV inh inactive, LASV entry inh inactive, HCV inhibitor inconclusive and MARV entry inh inconclusive.
For COC(=O)N/N=C/c1sc(N2CCCCC2)nc1-c1cccs1 the results were Pf growth 48h inconclusive, HCMV inh -67.9, LASV entry inh inactive, HCV inhibitor inconclusive, MARV entry inh inactive and Pf growth 96h inconclusive.
Screening CC1CC(C)CN(c2ccc(C(=O)NCc3ccc4c(c3)OCO4)cc2[N+](=O)[O-])C1 (stereo not drawn) returned Pf growth 48h inactive, HCMV inh -62, LASV entry inh inactive, HCV inhibitor inconclusive, MARV entry inh inconclusive and Pf growth 96h inactive.

Bioassay records: PubChem BioAssay, National Center for Advancing Translational Sciences (NCATS)
